One assay addresses Carbonic anhydrase 2 (Homo sapiens) (UniProt P00918). Briefly: compounds binding carbonic anhydrase 2 – biochemical, small-molecule microarray, Alexa647-labelled CAII, profiling panel (AID 1122). The conditions noted are these: CAII-A647 binding fluorescence, higher = more signal.
Turning to `COCCOC(=O)N1C(=O)[C@@]2(c3cc(C#CCCO)ccc31)[C@H](c1ccc(O)cc1)N1[C@H](c3ccccc3)[C@H](c3ccccc3)OC(=O)[C@H]1[C@@H]2C(=O)Nc1nc2ccccc2s1`, the composite z-score was determined as 0.16.

As to `COc1cc2c(cc1OC)CN(C(=O)[C@@H]1[C@H]3C(=O)O[C@H](c4ccccc4)[C@H](c4ccccc4)N3[C@H](c3ccccc3OCCO)[C@@]13C(=O)Nc1ccccc13)CC2`, the composite z-score is 0.609.

As for `COc1ccc([Si](C)(C)[C@H]2[C@H](CCO)O[C@@]3(C(=O)N(Cc4ccc(N5CCCCC5=O)cc4)c4ccccc43)[C@@H]2C)cc1`, the composite z-score was 0.596.

In the case of `CCCCO[C@H]1C[C@H]2C(Br)=C[C@@]1(CO)C(=O)[C@]21CO1`, the composite z-score was -0.548.

Regarding `CCOC(=O)C[C@H]1[C@H](OC(=O)c2ccccc2-c2ccccc2)[C@@H](NC(=O)C2CCCCC2)c2cc(OCCCO)ccc2N1C(=O)c1ccccc1`, the composite z-score was 0.393.

For the molecule `CO[C@H]1COC(=O)[C@H](C)NC(=O)CC=C[C@@H](C)[C@H](NS(=O)(=O)c2ccc(C)cc2)COC(=O)[C@@H](OCc2ccccc2)C=C[C@@H]1C`, the composite z-score was -0.367.

In turn, `CC(C)CNC(=O)[C@@]1(C)c2ccccc2C(=O)N(Cc2ccc(OC(F)(F)F)cc2)[C@H]1c1ccc(CO)cc1` came in with a composite z-score of 0.706.

With `CC(C)C[C@@H]1NC(=O)[C@H]2C[C@@H](C(=O)NCCCCCC[N+](C)(C)C)[C@@H](c3ccc(O)cc3)N2C1=O`, the composite z-score worked out at 0.717.

Take `C=CC[C@@]1(C(=O)NCC(O)CO)N=C(c2ccc(OCCCO)cc2)O[C@@H]1c1ccccc1CN=[N+]=[N-]` (stereo partly specified): the composite z-score is 0.809.

System in a further assay: not listed separately
The experiment in a line: COS7 lysate on small-molecule microarray, probe aHis, 635 nm (AID 1123).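 Note: z-score combines 667nm fluorescence intensity with signal-to-noise per printed compound spot.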 To be noted: COS7 cell lysate, fluorescence, higher = more signal.
As for `COCCOC(=O)N1C(=O)[C@@]2(c3cc(C#CC4(O)CCCCCC4)ccc31)[C@H](C(=O)N1CCCCCCC1)[C@H]1C(=O)O[C@H](c3ccccc3)[C@H](c3ccccc3)N1[C@@H]2c1ccc(O)cc1`, the composite z-score was 2.62.

`C=CCC(OC(C)=O)[C@@H]1[C@@H](N(Cc2cc3ccccc3o2)C(=O)Cc2ccc(F)cc2)c2cc(OCCCO)ccc2N1C(=O)c1ccc(-c2ccccc2)cc1` (stereo partly specified): the composite z-score came to 0.125.

`O=C(CS)NCCCCCNC(=O)[C@H]1C[C@H]2C(=O)N[C@@H](Cc3ccccc3)C(=O)N2[C@H]1c1ccc(O)cc1` gave a composite z-score of 0.704.

Consider `CO[C@H]1COC(=O)CC=C[C@@H](C)COC(=O)[C@@H](C)NC(=O)CC=C[C@@H]1C`, for which the composite z-score is -0.736.

`CCC(=O)[C@]12O[C@@]3([C@@H]4C(=O)OCC[C@@H]41)N(Cc1ccccc1)C(C)=C(C(=O)OC)[C@@H](c1ccccc1)N3C2=O` displayed a composite z-score of -0.859.

In turn, `C[C@]1(C(=O)NCCN2CCOCC2)c2ccccc2C(=O)N(Cc2ccccc2)[C@H]1c1ccc(CO)cc1` came in with a composite z-score of 0.652.

Turning to `CC[C@H]1C2=C3C(CC[C@H]4C(OC)OC[C@](C)([C@@H]34)N(C(=O)OC(C)(C)C)C2)C(CO)C1CO` (stereo partly specified), the composite z-score is 3.15.

Turning to `O=C1c2ccccc2[C@@]2(Cc3ccccc3N(CC(F)(F)F)C2=O)[C@H](c2ccc(CO)cc2)N1C1CCCCC1`, the composite z-score is 0.31.

For the molecule `C=C(C(=O)CC[C@H](OC(=O)c1ccccc1-c1ccccc1C(=O)O)c1ccc(CO)o1)C(C)C`, the composite z-score amounted to 0.23.

As to `CC1=C([C@H](O)CCc2ccccc2)[C@H](CO)[C@@H]2C(=O)N(Cc3ccccc3)C(=O)[C@@H]2C1`, the composite z-score worked out at 0.307.

`O=C1O[C@H](c2ccccc2)[C@H](c2ccccc2)N2[C@H]1[C@@H](C(=O)NC[C@H](O)c1ccccc1)[C@]1(C(=O)Nc3ccc(C#CC4=CCCCC4)cc31)[C@H]2c1ccc(OCCO)cc1` displayed a composite z-score of 0.864.

For the molecule `COc1cc(Cc2cc3c(c(CCc4ccccc4)n2)[Si](C(C)C)(C(C)C)OC3)cc(OC)c1OC`, the composite z-score is -0.177.

With `CO[C@H]1O[C@H](CO)[C@@H](OC(=O)CCc2ccccc2)[C@@H]2OC(=O)[C@H](Cc3cccc(Br)c3)C/C=C/C[C@@H](Cc3cccc(Br)c3)C(=O)O[C@@H]12`, the composite z-score was 1.04.

The molecule `Cc1ccc(S[C@]2(C(=O)NCCCN(C)C)CC(=O)N(C3CCCCC3)[C@@H]2c2ccc(CO)cc2I)cc1` registered a composite z-score of 1.51.

For `COC(=O)[C@@]1(Cc2ccccc2CN=[N+]=[N-])N=C(c2ccc(OCCCO)cc2)O[C@H]1c1ccccc1N=[N+]=[N-]`, the composite z-score came out at 1.33.

In turn, `CO[C@@H]1COC(=O)[C@H](C)NC(=O)CC=C[C@@H](C)[C@H](OC)COC(=O)[C@H](C)NC(=O)CC=C[C@H]1C` registered a composite z-score of -0.466.

Consider `COCCOC(=O)N1C(=O)[C@@]2(c3cc(C#CCNC(N)=O)ccc31)[C@H](c1ccc(OCCO)cc1)N1[C@H](c3ccccc3)[C@H](c3ccccc3)OC(=O)[C@H]1[C@@H]2C(=O)Nc1nc2ccccc2s1`, for which the composite z-score came out at 0.447.

Values taken from PubChem BioAssay.
